Several values for one entry are separate records, joined by “and”; a condition that tells them apart may be missing. Equal values may be shown once. Values without a mark were called inactive. Records with an inconclusive call do not appear. Activity calls are given as the source filed them. Calls follow the shape of the dose curve; as a rule, active = well fitted curve in the direction sought with a large enough effect in the repeat runs; inconclusive = weak or mixed curves; inactive = no such curve, though single readings can be large; an effect the other way counts as inactive or inconclusive.
% is scaled to controls: 0 for no effect and ±100 for the full control effect.
Also: nearly all actives have a fitted effect of over 50% in size.

The nature of the first assay: qHTS RealTime-Glo MT Cell Viability Assay in HEK293 cells - 32 hour (AID 1224868). Also: potency is read from the fitted curve at half-maximal effect. As to activity change, negative = cytotoxic: top concentration of the series differs between compounds. Particulars: RealTime-Glo luminescence; series mostly up to 76.8 µM; activity change, negative = cytotoxic: at the top concentration. The essentials: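 HEK293 cells seeded with NanoLuc/prosubstrate reagent, rested 5 h at 37 C, then dosed and kept at 37 C up to 40 h. Nonlytic real-time luminescence from viable cells read at 0, 8, 16, 24, 32 and 40 h.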
Turning to `COP(=S)(OC)Oc1nc(Cl)c(Cl)cc1Cl`, the “activity change, negative = cytotoxic” value is -0.246%.
For `[O-][Cl+3]([O-])([O-])O`, the “activity change, negative = cytotoxic” value was 4.51%.
Still for that read-out and setting: the value for `CCCCC/C=C\C/C=C\C/C=C\C/C=C\CCCC(=O)NCC(=O)O` was -12.5% [at 35.3 µM].
For `c1ccc(Nc2ccc(Nc3ccccc3)cc2)cc1`, the Potency was 21.8 µM (active).
Regarding `O=Cc1ccccc1`, the “activity change, negative = cytotoxic” value is 19.8%.
As to `N#CC(C#N)=NNc1cccc(Cl)c1`, the Potency is 4.9 µM (active).
Same read-out and setting: the value for `CC[C@H](C)[C@H]1O[C@]2(C=C[C@@H]1C)C[C@@H]1C[C@@H](C/C=C(\C)[C@@H](O[C@H]3C[C@H](OC)[C@@H](O[C@H]4C[C@H](OC)[C@@H](NC)[C@H](C)O4)[C@H](C)O3)[C@@H](C)/C=C/C=C3\CO[C@@H]4[C@H](O)C(C)=C[C@@H](C(=O)O1)[C@]34O)O2` was 4.9 µM (active).
In the case of `Nc1cc(Cl)ccc1Cl`, the “activity change, negative = cytotoxic” value is 19.8%.
With `BrCC(Br)(Br)Br`, the Potency is 45.3 µM (active).
Take `CCC(OC(C)=O)C(CC(C)NC)(c1ccccc1)c1ccccc1` (configuration not stated): the Potency was 55.4 µM (active).
Still for that read-out and setting: the figure for `O=C1C2(Cl)C3(Cl)C4(Cl)C(Cl)(Cl)C5(Cl)C3(Cl)C1(Cl)C5(Cl)C24Cl` (configuration not stated) is 19.2 µM (active) and 41.8 µM (active); for `O=C1C(Cl)=C(Cl)C(=O)C(Cl)=C1Cl` it is 24.5 µM (active) and 19.5 µM (active).
As to `CSC(C)(C)/C=N/O`, the “activity change, negative = cytotoxic” value was 5.83%.
Still for that read-out and setting: the figure for `NC(=O)C(Cl)Cl` is 2.67%.
Same read-out and setting: the value for `CN(C)CCc1c[nH]c2ccccc12` was 0.595%; that for `CCCCn1cc[n+](C)c1` (tested in a mixture with another compound) was -2.48%; that for `CCC(C)c1cccc(C(C)CC)c1O` (configuration not stated) was -14.5%.
As to `Fc1ccc(C(OCCN2CCN(CCCc3ccccc3)CC2)c2ccc(F)cc2)cc1`, the Potency was 9.52 µM (active).
Turning to `CCN(CC)CCN1C(=O)CN=C(c2ccccc2F)c2cc(Cl)ccc21`, the “activity change, negative = cytotoxic” value was -10.4% [at 35.3 µM].
On the same count and under the same terms, the figure for `Nc1ccccc1-c1ccccc1` is -11.4%.
As to `O=[N+]([O-])c1cc(C(F)(F)F)c(Cl)c([N+](=O)[O-])c1Nc1ncc(C(F)(F)F)cc1Cl`, the Potency was 1.74 µM (active).
As for `CCCCn1cc[n+](C)c1.[Cl][Fe-]([Cl])([Cl])[Cl]`, the “activity change, negative = cytotoxic” value was -1.42%.
As for `S=C=NCCc1ccccc1`, the Potency was 49.1 µM (active).
Consider `Nc1nc(N)nc(Cl)n1`, for which the “activity change, negative = cytotoxic” value was 0.116%.
Turning to `Brc1cccc(-c2ccccc2)c1`, the “activity change, negative = cytotoxic” value was -14%.
On the same count and under the same terms, the figure for `CCCCCON=O` is -6.58%.
On to `CC(=O)C(Cl)C(=O)N(C)C` (configuration not stated), for which the “activity change, negative = cytotoxic” value is 2.11%.
Turning to `COc1ccc2[nH]cc(CCN(C(C)C)C(C)C)c2c1`, the “activity change, negative = cytotoxic” value was -17.5%.
`Cc1ccn2nc(S(=O)(=O)Nc3c(F)cccc3F)nc2n1`: the “activity change, negative = cytotoxic” value is 15.3%.
Regarding `COC(=O)C(C)N(C(=O)c1ccco1)c1c(C)cccc1C` (configuration not stated), the “activity change, negative = cytotoxic” value was -10.4%.
As to `O=c1c2ccccc2c(=O)c2c1cc(Cl)c1[nH]c3c([nH]c12)c(Cl)cc1c(=O)c2ccccc2c(=O)c13`, the “activity change, negative = cytotoxic” value was 18%.
Take `N#CSCc1ccccc1`: the “activity change, negative = cytotoxic” value was -26%.
Take `ClC1=C(Cl)[C@]2(Cl)[C@H]3[C@H]([C@@H]4C=C[C@H]3C4)[C@@]1(Cl)C2(Cl)Cl`: the Potency is 48.9 µM (active) and 49 µM (active).
For `O=C(N[C@@H]1N=C(c2ccccc2F)c2cccc3c2N(CC3)C1=O)c1cc2ccccc2[nH]1`, the “activity change, negative = cytotoxic” value is -2.71% [at 35.3 µM].
`CN(C)C(=S)SSC(=S)N(C)C`: the Potency is 242 nM (active) and 245 nM (active).

The nature of the next assay: A CellTox Green Cytotoxicity Assay to monitor cytotoxicity in HEK293 cells - 0 hour (AID 1224869). Particulars: CellTox Green fluorescence; series mostly up to 76.8 µM; cytotoxicity: at the top concentration. In short, it runs like this: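 Cells (HEK293, 600/well) and dye reagent are dispensed together. After 5 h at 37 C, 23 nL compound is pinned in. Plates stay at 37 C for 40 h with fluorescence read at 0h, 8h, 16h, 24h, 32h and 40h.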
Take `COP(=S)(OC)Oc1nc(Cl)c(Cl)cc1Cl`: the “cytotoxicity” value is 0.558%.
On the same count and under the same terms, the figure for `[O-][Cl+3]([O-])([O-])O` is -4.98%; for `CCCCC/C=C\C/C=C\C/C=C\C/C=C\CCCC(=O)NCC(=O)O` it is 0.505% [at 35.3 µM].
On the same count and under the same terms, the value for `O=Cc1ccccc1` was 0.425%; that for `N#CC(C#N)=NNc1cccc(Cl)c1` was -4.23%.
The same measure, in the same setting: the figure for `CC[C@H](C)[C@H]1O[C@]2(C=C[C@@H]1C)C[C@@H]1C[C@@H](C/C=C(\C)[C@@H](O[C@H]3C[C@H](OC)[C@@H](O[C@H]4C[C@H](OC)[C@@H](NC)[C@H](C)O4)[C@H](C)O3)[C@@H](C)/C=C/C=C3\CO[C@@H]4[C@H](O)C(C)=C[C@@H](C(=O)O1)[C@]34O)O2` is -2.19%; for `Nc1cc(Cl)ccc1Cl` it is -1.51%.
`C1=CCC=C1`: the “cytotoxicity” value is -3.43%.
On the same count and under the same terms, the figure for `BrCC(Br)(Br)Br` is -9.64%; for `CCC(OC(C)=O)C(CC(C)NC)(c1ccccc1)c1ccccc1` (configuration not stated) it is 0.134%.
Take `O=C1C2(Cl)C3(Cl)C4(Cl)C(Cl)(Cl)C5(Cl)C3(Cl)C1(Cl)C5(Cl)C24Cl` (configuration not stated): the Potency entry is “inactive”.
For the molecule `O=C1C(Cl)=C(Cl)C(=O)C(Cl)=C1Cl`, the Potency entry was “inactive”.
For `CSC(C)(C)/C=N/O`, the “cytotoxicity” value was 0.307%.
On the same count and under the same terms, the value for `NC(=O)C(Cl)Cl` was -3.19%.
Still for that read-out and setting: the value for `CN(C)CCc1c[nH]c2ccccc12` was -2.36%; that for `CCCCn1cc[n+](C)c1` (tested in a mixture with another compound) was -1.95%.
Still for that read-out and setting: the figure for `CCC(C)c1cccc(C(C)CC)c1O` (configuration not stated) is -0.381%.
As for `Fc1ccc(C(OCCN2CCN(CCCc3ccccc3)CC2)c2ccc(F)cc2)cc1`, the “cytotoxicity” value was 8.15% [at 35.3 µM].
For `CCN(CC)CCN1C(=O)CN=C(c2ccccc2F)c2cc(Cl)ccc21`, the “cytotoxicity” value was 4.19% [at 35.3 µM].
`Nc1ccccc1-c1ccccc1`: the “cytotoxicity” value is -0.0408%.
Still for that read-out and setting: the figure for `O=[N+]([O-])c1cc(C(F)(F)F)c(Cl)c([N+](=O)[O-])c1Nc1ncc(C(F)(F)F)cc1Cl` is -12.4%; for `CCCCn1cc[n+](C)c1.[Cl][Fe-]([Cl])([Cl])[Cl]` it is 7.83%; for `S=C=NCCc1ccccc1` it is -2.86%.
Regarding `Nc1nc(N)nc(Cl)n1`, the “cytotoxicity” value was -0.318%.
For `Oc1cccc(Cl)c1Cl`, the “cytotoxicity” value is -0.748%.
Same read-out and setting: the value for `Brc1cccc(-c2ccccc2)c1` was 0.486%.
Consider `CCCCCON=O`, for which the “cytotoxicity” value is 4.75%.
Consider `CC(=O)C(Cl)C(=O)N(C)C` (configuration not stated), for which the “cytotoxicity” value was -0.82%.
On the same count and under the same terms, the figure for `COc1ccc2[nH]cc(CCN(C(C)C)C(C)C)c2c1` is 0.547%; for `Cc1ccn2nc(S(=O)(=O)Nc3c(F)cccc3F)nc2n1` it is 2.02%; for `COC(=O)C(C)N(C(=O)c1ccco1)c1c(C)cccc1C` (configuration not stated) it is 2.9%.
Still for that read-out and setting: the figure for `CN1CCc2cc(Cl)c(O)cc2[C@H]2c3ccccc3CC[C@@H]21` is -0.171% [at 35.3 µM]; for `[C-]1=CC=CC1.[Cl][Zr+2][Cl].c1cc[cH-]c1` it is 1.64%; for `O=c1c2ccccc2c(=O)c2c1cc(Cl)c1[nH]c3c([nH]c12)c(Cl)cc1c(=O)c2ccccc2c(=O)c13` it is -6.04%.
For the molecule `N#CSCc1ccccc1`, the “cytotoxicity” value is -1.02%.
Consider `ClC1=C(Cl)[C@]2(Cl)[C@H]3[C@H]([C@@H]4C=C[C@H]3C4)[C@@]1(Cl)C2(Cl)Cl`, for which the Potency result is “inactive”.
Still for that read-out and setting: the entry for `CN(C)C(=S)SSC(=S)N(C)C` is “inactive”.
